Bioassay records: PubChem, NMMLSC
MEKK3 PB1 HTS: modulators of MEKK3-MEK5 PB1 binding, primary screen, biochemical, wildtype MEKK3, multiplex bead flow cytometry, Alexa488-MEK5; bead-based flow cytometry, Alexa488-MEK5 binding to MEKK3; actives lie on both sides; 0 = blocked by unlabeled MEK5, 100 = vehicle; binding response (% of control), % at 10 µM; actives 1.4% (n = 290,000); AID 1529, 2009;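 active means binding response more than 3 SD above or below the average of its plate-row segment, actives on both sides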;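 further: Alexa488 bead fluorescence after subtracting the streptavidin-only scavenger bead signal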
Target sequence (Q99759 whole entry, looked up): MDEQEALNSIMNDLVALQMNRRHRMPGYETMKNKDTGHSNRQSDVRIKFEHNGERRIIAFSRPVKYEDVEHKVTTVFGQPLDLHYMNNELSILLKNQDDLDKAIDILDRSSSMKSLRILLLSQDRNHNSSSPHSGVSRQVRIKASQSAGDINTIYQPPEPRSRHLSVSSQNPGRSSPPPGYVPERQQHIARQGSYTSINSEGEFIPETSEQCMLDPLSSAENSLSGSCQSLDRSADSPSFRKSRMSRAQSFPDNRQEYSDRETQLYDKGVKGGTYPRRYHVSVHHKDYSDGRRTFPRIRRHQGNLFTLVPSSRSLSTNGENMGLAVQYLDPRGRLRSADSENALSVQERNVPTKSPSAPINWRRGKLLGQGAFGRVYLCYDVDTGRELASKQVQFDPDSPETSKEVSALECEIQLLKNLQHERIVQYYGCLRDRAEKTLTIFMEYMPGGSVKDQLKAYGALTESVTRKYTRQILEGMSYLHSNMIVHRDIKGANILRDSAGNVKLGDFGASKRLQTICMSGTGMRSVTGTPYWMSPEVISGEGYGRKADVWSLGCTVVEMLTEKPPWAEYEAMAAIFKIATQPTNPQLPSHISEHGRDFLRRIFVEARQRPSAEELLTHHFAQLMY
MEKK2 WT-MEK5: modulators of MEK5 binding to wildtype MEKK2, primary screen, biochemical, multiplex bead flow cytometry, Alexa488-MEK5; binding response (% of control), % at 10 µM; Alexa488-MEK5 binding to MEKK2 WT; actives lie on both sides; actives 1.1% (n = 290,000); Mitogen-activated protein kinase kinase kinase 2 (Homo sapiens), Q9Y2U5; in the data active means binding response below about 67% or above about 130%
GRK2 aptamer HTS: compounds blocking aptamer binding on GRK2 – biochemical, human GRK2, bead flow cytometry, HTS, primary screen. Beta-adrenergic receptor kinase 1 (Homo sapiens), P25098. FAM-aptamer displacement from GRK2. inhibition of aptamer binding, % at 10 µM. actives 0.59% (n = 330,000);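 active means inhibition of aptamer binding above 40%, roughly 3 SD of noise, on plates passing a quality check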;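 further: median bead fluorescence of bound FAM aptamer so fluorescent compounds give negative values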
MEKK2 mut-MEK5: MEK5 binding signal on mutant MEKK2 PB1, primary screen, biochemical, multiplex bead flow cytometry, Alexa488-MEK5; Alexa488-MEK5 binding to MEKK2 mutant; percent response, % at 10 µM; actives 0.35% (n = 290,000); in the data active means percent response above about 24%, passing the limit was not always enough
Beta2AR agonist: beta2AR agonists driving receptor internalization, primary screen, cell-based, FAP fluorogen, flow cytometry. Am2.2-beta2AR cells. Beta-2 adrenergic receptor (Homo sapiens), P07550. response, % (test concentration not listed). actives 0.43% (n = 340,000);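 active means response above a set limit, near 3 SD of response in nonfluorescent compounds, cut at about 42% in these data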
MEKK2wt confirm: modulators of MEK5 binding to wildtype MEKK2, confirmation, biochemical, single concentration, multiplex bead flow cytometry; shares compounds with MEKK3 PB1 HTS; Alexa488-MEK5 binding to MEKK2 WT; actives lie on both sides; binding response (% of control), % at 10 µM; actives 2.4% (n = 5,900); AID 1892, 2009; in the data active means binding response below about 16% or above about 210%; inactive means in between
MEKK2mut confirm: mutant MEKK2 PB1-MEK5 binding signal retest – biochemical, single concentration, multiplex bead flow cytometry, confirmation; shares compounds with MEKK3 PB1 HTS; Alexa488-MEK5 binding to MEKK2 mutant; percent response, % at 10 µM; actives 2% (n = 5,900); in the data active means percent response mostly above about 71%, no sharp cut-off; inactive means mostly below about 38%;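 further: higher means compound restores mutant binding toward wildtype level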
MEKK3 confirm: MEKK3 wild-type PB1 binding to MEK5, inhibitors, confirmation, biochemical, bead multiplex flow cytometry, single concentration, wildtype; actives 1.8% (n = 5,900); binding response (% of control), % at 10 µM; Alexa488-MEK5 binding to MEKK3; active compounds read low; shares compounds with MEKK3 PB1 HTS;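 active means binding response below 72% of control, or above a set upper limit, though filed actives all read lower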;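 further: 100% = DMSO only wells and 0% = binding blocked by excess unlabeled MEK5; lower values mean stronger disruption of MEK5 binding to MEKK3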
* marks the source's active call; other numbers are inactive results; [ ] = another dose, or the depositor's remark. Hits are enriched below; roughly 2.9% of the tested compounds scored in any of these assays.

What do the screens show for `CCCCN(CC)CCCNC(=S)Nc1ccc2nc(N3CCN(C)CC3)cc(C)c2c1`?
MEKK3 PB1 HTS: 97.0; MEKK2 WT-MEK5: 142.0*; GRK2 aptamer HTS: 0.0; MEKK2 mut-MEK5: 15.0; Beta2AR agonist: 17.2; MEKK2wt confirm: 142.0; MEKK2mut confirm: 21.0; MEKK3 confirm: 108.0

What do the screens show for `Cc1c(Cl)ccc2sc(NC(=O)c3ccco3)nc12`?
MEKK3 PB1 HTS: 97.0; MEKK2 WT-MEK5: 93.0; GRK2 aptamer HTS: 0.0; MEKK2 mut-MEK5: -4.0; Beta2AR agonist: -6.7

What do the screens show for `C[C@H](CO)N1C[C@H](C)[C@@H](CN(C)S(=O)(=O)c2cn(C)cn2)Oc2c(NS(=O)(=O)c3cccs3)cccc2C1=O`?
GRK2 aptamer HTS: 3.0; Beta2AR agonist: 8.3

How did COc1ccc(/C=C2\CC/C(=C\c3ccc(OC)c(OC)c3)C2=O)cc1OC do in these assays?
MEKK3 PB1 HTS: 106.0; MEKK2 WT-MEK5: 104.0; GRK2 aptamer HTS: 1.0; MEKK2 mut-MEK5: 3.0; Beta2AR agonist: 6.4

Results for Cc1ccc(C(=O)CCC(=O)OCC(=O)N(CC(C)C)c2c(N)n(Cc3ccccc3)c(=O)[nH]c2=O)cc1 ?
GRK2 aptamer HTS: 0.0; Beta2AR agonist: 2.3

How did C=C(C)C(=O)Nc1cccc(C2=NOC3(C2)C[C@@H](C(N)=O)N(C(=O)c2cc([N+](=O)[O-])cc([N+](=O)[O-])c2C)C3)c1 (some centres not stated) do in these assays?
MEKK3 PB1 HTS: 92.0; MEKK2 WT-MEK5: 93.0; GRK2 aptamer HTS: 2.0; MEKK2 mut-MEK5: -24.0; Beta2AR agonist: -9.5

How did O=C(NCc1ccco1)c1ccc(Cn2c(=O)c3ccccc3n(Cc3ccc(Cl)cc3)c2=O)cc1 do in these assays?
MEKK3 PB1 HTS: 133.0*; MEKK2 WT-MEK5: 122.0; GRK2 aptamer HTS: 0.0; MEKK2 mut-MEK5: 8.0; Beta2AR agonist: -0.5; MEKK2wt confirm: 108.0; MEKK2mut confirm: 3.0; MEKK3 confirm: 105.0

How did CSCCCc1cn([C@@H](CO)C(=O)NCCCCCCCCCCC(=O)N2CCNCC2)nn1 do in these assays?
GRK2 aptamer HTS: 0.0; Beta2AR agonist: -4.8

Results for COc1ccc(NC(=O)c2cn(CCC#N)nc2-c2cccs2)cc1 ?
MEKK3 PB1 HTS: 140.0*; MEKK2 WT-MEK5: 108.0; GRK2 aptamer HTS: 3.0; MEKK2 mut-MEK5: 1.0; Beta2AR agonist: 8.2; MEKK2wt confirm: 104.0; MEKK2mut confirm: 4.0; MEKK3 confirm: 104.0

What do the screens show for `O=S(=O)(c1ccccc1)n1ccc(-c2cnc(-c3ccccc3)s2)n1`?
MEKK3 PB1 HTS: 129.0*; MEKK2 WT-MEK5: 122.0; GRK2 aptamer HTS: 3.0; MEKK2 mut-MEK5: 4.0; Beta2AR agonist: 3.2; MEKK2wt confirm: 99.0; MEKK2mut confirm: -3.0; MEKK3 confirm: 100.0

How did COc1cccc(-c2nc(Cc3ccc(OC)c(OC)c3)no2)c1 do in these assays?
MEKK3 PB1 HTS: 96.0; MEKK2 WT-MEK5: -6.0*[inhibitor]; GRK2 aptamer HTS: 1.0; MEKK2 mut-MEK5: 1.0; Beta2AR agonist: -2.7; MEKK2wt confirm: 99.0; MEKK2mut confirm: -2.0; MEKK3 confirm: 97.0

What do the screens show for `O=C(Nc1nc2ccccc2[nH]1)c1ccccc1`?
MEKK3 PB1 HTS: 13.0*[inhibitor]; MEKK2 WT-MEK5: 21.0*[inhibitor]; GRK2 aptamer HTS: 1.0; MEKK2 mut-MEK5: -23.0; Beta2AR agonist: -23.2; MEKK2wt confirm: 103.0; MEKK2mut confirm: 1.0; MEKK3 confirm: 102.0

Results for CCC1(c2ccccc2)NC(=O)N(CC(=O)Nc2ccccc2N2CCCC2)C1=O (configuration not stated) ?
GRK2 aptamer HTS: 0.0; Beta2AR agonist: 1.8

How did N#Cc1c(-c2cccnc2)cc(-c2ccccc2)nc1N do in these assays?
MEKK3 PB1 HTS: 129.0*; MEKK2 WT-MEK5: 111.0; GRK2 aptamer HTS: 0.0; MEKK2 mut-MEK5: 21.0; Beta2AR agonist: 8.1; MEKK2wt confirm: 97.0; MEKK2mut confirm: -3.0; MEKK3 confirm: 100.0

How did CCCOc1ccc(/C=N/NC(=O)CN2CCCCC2)cc1OCC do in these assays?
MEKK3 PB1 HTS: 105.0; MEKK2 WT-MEK5: 105.0; GRK2 aptamer HTS: 0.0; MEKK2 mut-MEK5: 3.0; Beta2AR agonist: -6.4

Results for CCCCN(C(=O)CSc1nnc2ccccn12)c1c(N)n(Cc2ccccc2)c(=O)[nH]c1=O ?
MEKK3 PB1 HTS: 128.0*; MEKK2 WT-MEK5: 106.0; GRK2 aptamer HTS: 0.0; MEKK2 mut-MEK5: 0.0; Beta2AR agonist: -5.3; MEKK2wt confirm: 108.0; MEKK2mut confirm: 7.0; MEKK3 confirm: 102.0

What do the screens show for `O=C(CCCCCNC(=O)c1ccccc1Br)N=Nc1c(O)[nH]c2ccccc12`?
MEKK3 PB1 HTS: 106.0; MEKK2 WT-MEK5: 103.0; GRK2 aptamer HTS: 0.0; MEKK2 mut-MEK5: 3.0; Beta2AR agonist: -2.3

Results for Cc1ccc(S(=O)(=O)N(C)C[C@@H]2Oc3ccc(NC(=O)CCC(F)(F)F)cc3CC(=O)N([C@@H](C)CO)C[C@@H]2C)cc1 ?
GRK2 aptamer HTS: 4.0; Beta2AR agonist: 11.8

What do the screens show for `COc1ccc2ccccc2c1-c1sc(Nc2ccccc2)n[n+]1-c1ccc(F)cc1`?
MEKK3 PB1 HTS: 110.0; MEKK2 WT-MEK5: 155.0*; GRK2 aptamer HTS: 0.0; MEKK2 mut-MEK5: 43.0*; Beta2AR agonist: 27.0; MEKK2wt confirm: 169.0; MEKK2mut confirm: 39.0; MEKK3 confirm: 106.0

Results for Clc1ccc(-c2csc3ncnc(Cl)c23)cc1 ?
MEKK3 PB1 HTS: 130.0*; MEKK2 WT-MEK5: 104.0; GRK2 aptamer HTS: 0.0; MEKK2 mut-MEK5: 0.0; Beta2AR agonist: 4.2; MEKK2wt confirm: 104.0; MEKK2mut confirm: 8.0; MEKK3 confirm: 104.0

What do the screens show for `COc1ccc(-c2ccc(-c3nc4ccc(C)cn4c3NC3CCCCC3)cc2OC)cc1`?
GRK2 aptamer HTS: 2.0; Beta2AR agonist: 4.3
